Source: PubChem BioAssay (NCI)
Compounds without any hit were thinned out: in the full panel of roughly 83,000, 20% have a hit.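 Note: values are percent growth. 100 is the growth of untreated cells, values between 100 and 0 indicate rising inhibition; between -100 and 0 indicates cell death.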 Unmarked numbers belong to inactive results. Calls of active or inactive are those of the source. The calls were made as follows: active = growth percent below 10; inactive = the rest.

These compounds were tested on MDA-MB-468 breast (assay: NCI-60 one-dose screen, 48 h (100 = growth as untreated, 0 = no growth, -100 = all killed)). Conditions: 10 µM unless noted.

Row | SMILES | growth
1 | CN1CCN(c2ccc3nc(-c4[nH]ncc4Nc4ncnc5c4OCCCN5)[nH]c3c2)CC1 | -76.3% (active)
2 | CC[C@H](Nc1nc(N)nc(C)c1C#N)c1nc2cccc(CN(C)c3ncc(C(=O)NO)cn3)c2c(=O)n1-c1ccccc1 | -11.3% (active)
3 | Cc1nn(-c2ccccc2)c2nc3nc4c(c(N)c3c(-c3ccc(Cl)cc3)c12)CCCC4 | 104%
4 | CN(C)c1nc(N)c2nccnc2n1 | 115%
5 | c1ccc(-c2cn3nc(-c4c[nH]c5ccccc45)sc3n2)cc1 | 77.9%
6 | COc1cc(-c2nc3ccc(-c4nnc(SCC(=O)Nc5ccc(C(C)=O)cc5)o4)cc3[nH]2)cc(OC)c1OC | 101%
7 | C=C1c2nc3ccccc3n2C=C(c2cccc(Cl)c2)N1Cc1ccc(OC)cc1 | 32%
8 | CSc1ccc2c(c1)C(N1CCN(C)CC1)Cc1ccccc1S2 (stereo not given) | -66.4% (active)
9 | CCOc1ccc(C(=O)Nc2ncc(Cc3ccc(F)cc3)s2)cc1 | 31.9%
10 | COc1ccc(OC)c(-c2c(C#N)c(-c3ccc(Cl)cc3)nc3c2c(-c2ccccc2)nn3-c2ccccc2)c1 | 103%
11 | O=S(=O)(Nc1ccc(I)cc1Cl)c1ccc(-c2cnc(C3CC3)o2)cc1 | 20.1%
12 | CC1(C)CN(Cc2ccccc2)CCN1Cc1ccccc1 | 106%
13 | COc1cc(NS(C)(=O)=O)ccc1Cc1c2ccccc2nc2ccccc12 | -14.1% (active)
14 | N#Cc1c(-c2ccccc2)nc(SCC(=O)N2CCN(c3ccccc3)CC2)[nH]c1=O | 106%
15 | CN1C(=O)/C(=C/c2ccc(C(=O)Nc3ncc(Cc4cccc(Cl)c4)s3)cc2)SC1=S | 37.7%
16 | CC(C)c1c(C(=O)Nc2ccccc2)c(-c2ccccc2)c(-c2ccc(F)cc2)n1CC[C@@H]1CC=CC(=O)O1 | -48.3% (active)
17 | C=CCn1c(SCC(=O)Nc2ccc(C(=O)/C=C/c3cc(OC)c(OC)c(OC)c3)cc2)nnc1-c1cc(-c2ccc(Cl)cc2)nc2ccccc12 | 108%
18 | COc1ccc(Cn2cnc3cc(C(=O)Nc4cccc5ccccc45)ccc32)c(OC)c1 | -31.6% [30 µM] (active)
19 | O=C(N[C@@H]1CCCc2ccccc21)[C@H](CCC(=O)N1CCN(C2CCCCC2)CC1)N1C(=O)[C@@H](N2C(=O)OC[C@@H]2c2ccccc2)[C@H]1/C=C/c1ccccc1 | -34.6% (active)
20 | COC(=O)/C(CCC=C(C)C)=C1\[C@@H](OC(C)=O)C[C@@]2(C)[C@H]1CC(=O)[C@H]1[C@@]3(C)CC[C@H](NCc4ccccc4)[C@@H](C)[C@@H]3CC[C@@]12C | 87.2%

Row | SMILES | growth
21 | COc1cc(-c2csc(NC(=O)c3ccc(N4CCOCC4)c(C(F)(F)F)c3)n2)cc(OC)c1OC | 27.2%
22 | COc1cc2cc(Oc3ccc(NC(=O)c4cccc(C(F)(F)F)c4)cc3)c(C)nc2cc1OCCN1CCCCC1 | 37.6%
23 | CC1=CC(=O)C2=C(C)CC(OC(=O)CCc3ccccc3)[C@@H]3[C@H](OC(=O)[C@@H]3C)[C@@H]12 (stereo not given in full) | 79.4%
24 | O=C1c2cccc3cccc(c23)C(=O)N1Nc1nc(NC2CCCCC2)nc(N2CCOCC2)n1 | 114%
25 | c1ccc2c(c1)oc1c3c(ccc12)NCCC3 | -51.5% (active)
26 | FC(F)(F)c1cc(N2CCCCC2)nc(NCCCNc2ccnc3cc(Cl)ccc23)n1 | 1.13% (active)
27 | N#Cc1nn(-c2cc(=O)[nH]c3ccc(Br)cc23)c(N)c1C#N | 106%
28 | NS(=O)(=O)c1ccc(-n2cc(CN3CCCCC3)nn2)cc1 | 101%
29 | COc1cc(Cc2cc(-c3ccccc3)n[nH]c2=O)cc(OC)c1OC | 29%
30 | COc1cc(C)c2sc3ccccc3c(=O)c2c1NCCN(C)C | 49%
31 | COc1ccc(CCN2C(=O)/C(=C/c3nc(CO)cs3)SC2=S)cc1 | 27%
32 | COc1ccc(NC(=O)c2cc3ccccc3nc2Nc2cc(OC)c(OC)c(OC)c2)cc1 | 75.2%
33 | N#Cc1ccc(S(=O)(=O)Nc2ccc(-c3cnc(N)[nH]3)cc2)cc1 | 97.7%
34 | COc1cc(Cn2c(-c3ccccc3)cc3c2-c2oncc2CC3)cc(OC)c1 | -21.4% (active)
35 | COc1ccc(OC)c(/C=C/c2nc(=S)n(-c3ccc(Cl)cc3)[nH]2)c1 | 38.8%
36 | Cc1nc2c(nnn2-c2ccccc2)c2nc(-c3ccc(Cl)cc3)oc(=O)c12 | 106%
37 | CC1=NN(c2cccc(S(N)(=O)=O)c2)C(=O)C1 | 95.6%
38 | Cc1ccccc1C1=N[C@@H](Cc2ccccc2)C(=O)c2c(nc3ccccn23)N1 | 104%
39 | C=C1C(=O)O[C@H]2[C@H](O)[C@@H](C)CCC/C(C)=C/CC[C@@]3(C)O[C@@H]3C[C@@H]12 | 61.4%
40 | O=C(COCc1c(-c2ccccc2)no[n+]1[O-])Nc1ccc(C(=O)/C=C/c2ccc3c(c2)OCO3)cc1 | 98.7%
